Data on ten compounds can be found in PubChem BioAssay (NCATS).

Inconclusive results are not listed. The source made the active and inactive calls. The call rests on the fitted dose curve; in most records, active means well fitted cell-killing curve with a large enough effect; inconclusive means small, poorly fitted or top-dose-only effect, or effect the other way; inactive means no such curve, though single readings can be large or run the other way.

Assay [1] in a line: Viability qHTS for spleen associated tyrosine kinase inhibitor (SYKi) naive MV4-11 cells (AID 1963823). Further: nearly all actives have a fitted effect of over 40% in size. The settings on record: MV4-11 AML viability, CellTiter-Glo luminescence, 72 h; series mostly up to 45 µM. In outline:
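qHTS, SYK inhibitor-naive MV4-11; 500 cells/well; 72 hr compound exposure, 37 C; CellTiter-Glo added, 10 min RT; luminescence read.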
For orientation: Quantitative high-throughput screening tests each substance at several concentrations.

Assay [2] is described as follows: Viability qHTS for spleen associated tyrosine kinase inhibitor (SYKi) drug resistant MV4-11 cells (AID 1963824). Further: nearly all actives have a fitted effect of over 35% in size. The settings on record: SYKi-resistant MV4-11 viability, CellTiter-Glo, 72 h; series mostly up to 45 µM. In outline:
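CellTiter-Glo luminescence, read 10 min after reagent addition, reports viability after a 72 hr compound exposure. Cells are an MV4-11 line made resistant to SYK inhibition, seeded at 500 per well onto compound-containing plates.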
Potency means the concentration at half of the fitted maximal effect.

With `CC(C)CN(CC(=O)N(CCCN1CCCC1=O)CC(N)=O)C(=O)CNCCc1ccccc1F`, the Potency result in assay [1] and in assay [2] was “inactive” throughout.

With `C=C[C@]1(C)C=C2CCC3C(C)(CCC[C@@]3(C)C(=O)O)C2CC1` (stereo not given in full), the Potency result in assay [1] and in assay [2] was “inactive” in each case.

Regarding `Cn1c(=O)cc(N2CCCC(N)C2)n(Cc2ccccc2C#N)c1=O` (stereo not given), the Potency result in assay [1] and in assay [2] was “inactive” throughout.

On to `O=C(Nc1cc(-c2ccccc2)nn1-c1ccccc1)c1ccc([N+](=O)[O-])cc1`, for which the Potency result in assay [1] is “inactive”. Also, the Potency in assay [2] was 18.4 µM (active).

Regarding `CC(C)(O)/C=C1/C(=O)C(C)(C)C(=O)C(C)(C)C1(O)O[C@@H]1O[C@H](COC(=O)c2cc(O)c(O)c(O)c2)[C@@H](O)[C@H](O)[C@H]1O` (stereo not given in full), the Potency result in assay [1] and in assay [2] was “inactive” throughout.

For `COC(O)(CC(C)C)C1Oc2cc(C)[nH]c(=O)c2O1` (stereo not given), the Potency entry in assay [1] and in assay [2] was “inactive” each time.

On to `CN(Cc1ccc(C(=O)O)cc1)c1ccc(OCc2c(-c3c(Cl)cccc3Cl)noc2C2CC2)nc1C(F)(F)F`, for which the Potency in assay [1] is 20.6 µM (active); in assay [2] it was 16.4 µM (active).

Take `COc1cc(/C=C/C(=O)O[C@H]2[C@H](O)[C@@H](CO)O[C@@]2(CO)O[C@H]2O[C@H](CO)[C@@H](O)[C@H](O)[C@H]2O)cc(OC)c1O`: the Potency entry in assay [1] and in assay [2] was “inactive” in each case.

Turning to `C=CC(=O)N1CCN(C(=O)CNc2cc(-c3ccccc3Cl)c(Cl)cc2OC)CC1`, the Potency was 10.3 µM (active) in assay [1] and 11.6 µM (active) in assay [2].

For `O=C1COc2nccc(-c3ccccc3F)c2CN1Cc1cc(C(F)(F)F)cc(C(F)(F)F)c1`, the Potency is 11.6 µM (active) in assay [1] and 16.4 µM (active) in assay [2].
